Shown are actives, neighbours in structure and some others; about 19% of the full set was active somewhere.
HT1080NT lethal: kills 2HG-producing HT-1080-NT fibrosarcoma cells. HT-1080-NT fibrosarcoma viability, CellTiter-Glo ATP luminescence, 48 h. Potency, µM (highest dose often 46.1 µM), without a hit: top-dose activity, negative = less viability, usual class: cytotoxic. 360,000 compounds, 1.6% hits;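 further: NT is the 2HG producing partner of a matched IDH1 knockdown line; potency means the concentration at half of the fitted maximal effect; 0% = DMSO-treated cells and -100% = media-only wells without cells; nearly all actives have a fitted effect of over 55% in size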
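Viability by CellTiter-Glo luminescence after 48 h compound exposure at 37C of HT-1080-NT cells (750/well, RPMI, 5% FBS). % activity scaled between DMSO wells and medium-only wells, then curve-fitted and categorized by curve class.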
DT40 TDP1 no CPT: qHTS for Inhibitors of human tyrosyl-DNA phosphodiesterase 1 (TDP1): qHTS in cells in absence of CPT; DT40 Tdp1-/- hTDP1 cells, no CPT, ATP luminescence, 48 h; Potency, µM (doses to about 46.2 µM), inactives show at the highest dose activity change, negative = growth inhibition, usual class: inhibitors; 420,000 compounds, 15% hits; AID 686978, 2013; further: potency means the concentration at half of the fitted maximal effect; nearly all actives have a fitted effect of over 55% in size
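No-CPT arm: Tdp1-/-;hTDP1 DT40 cells (400/well) plus compounds, incubated ≥48 hr at 37 °C. Readout CellTiter-Glo luminescence.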
ELG1 repair inh: ELG1-dependent DNA repair inhibition; Potency, µM (top dose mostly 46.1 µM), inactives show top-dose activity change, negative = inhibition, most hits filed as inhibitors; 330,000 compounds, 2.3% hits; HEK293T ELG1-luciferase reporter, luminescence, 16 h; DNA damage induced by 5-fluorouridine; further: potency means the concentration at half of the fitted maximal effect; nearly all actives have a fitted effect of over 55% in size
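Overnight (16 hr) co-exposure of 2,000 cells/well to 5-fluorouridine and compound at 37 °C preceded detection. Luciferase was quantified via ONE-Glo luminescence; loss of signal denotes inhibition.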
HT1080 IDH1KD tx: kills HT-1080 cells with IDH1 knockdown | HT-1080 IDH1 knockdown viability, ATP luminescence, 48 h | Potency, µM (doses to about 46.1 µM), without a hit: top-dose activity, negative = toxicity, hits mostly cytotoxic | 360,000 compounds, 2% hits;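 further: potency means the concentration at half of the fitted maximal effect; 0% = DMSO wells and -100% = cell-free medium wells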
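Luminescent ATP read-out (CellTiter-Glo, 10 min at room temperature) after 48 h compound exposure at 37 °C gave viability of IDH1-knockdown HT-1080 cells. Activity was normalised to DMSO and cell-free wells, then fitted as concentration-response curves.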
IL-1B inflam inh: inflammasome signaling inhibition, IL-1 beta readout; THP-1 LPS/ATP IL-1B secretion, AlphaLISA, 16 h; stronger effect = lower value; activity change, % at 57.5 µM; 360,000 compounds, 4.7% hits; AID 743279; in the data active means activity change below about -50%; inconclusive means mostly about -30% to -49%
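Secreted IL-1B measured by AlphaLISA bead assay after 16 h compound exposure of THP-1 cells; compounds (final up to 57.5 uM) added 1 h before LPS (250 ng/mL) and ATP (1.25 mM) stimulation; lower signal means less secretion.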
DT40 TDP1 CPT: growth inhibition of DT40 Tdp1-/-;hTDP1 cells with camptothecin (screen for TDP1 inhibitors) | chicken DT40 Tdp1-/-;hTDP1 cells + 20 nM CPT, ATP luminescence, 48 h | Potency, µM (series often up to 46.2 µM), for inactives: top-dose activity change, negative = growth inhibition, hits mostly inhibitors | 420,000 compounds, 12% hits | AID 686979; further: potency means the concentration at half of the fitted maximal effect; nearly all actives have a fitted effect of over 55% in size
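Chicken DT40 Tdp1-/- cells complemented with human TDP1, 400 cells/well, exposed to compounds plus 20 nM camptothecin for at least 48 h at 37 C; viability read as ATP content by CellTiter-Glo luminescence.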
An asterisk follows results filed as active; [ ] = remark or other dose. Unless noted, the call rests on the fitted dose curve; in most records, active means well fitted curve in the direction sought with a large enough effect; inconclusive means small, poorly fitted or top-dose-only effect, or another doubt; inactive means no such curve, though single readings can be large; an effect the other way counts as inactive or inconclusive. Unless noted, on the % scale 0 is the no-effect control and ±100 the full control effect.

`c1ccc(C2(N3CCCC3)CCCCC2)cc1` gave DT40 TDP1 no CPT 19µM* and DT40 TDP1 CPT inconclusive.
Screening C[n+]1c2cc(N)ccc2cc2ccc(N)cc21 (tested in a mixture with another compound) returned DT40 TDP1 no CPT 1.8µM* and DT40 TDP1 CPT 2.1µM*.
CC(=O)NC(Cc1ccc(N(CCCl)CCCl)cc1)C(=O)NC(C(=O)O)C(C)C (configuration not stated) was read as HT1080NT lethal 10%, DT40 TDP1 no CPT -21%, ELG1 repair inh 6%, HT1080 IDH1KD tx 14%, IL-1B inflam inh -14 and DT40 TDP1 CPT -9%.
C[n+]1c2cc(N)ccc2cc2ccc(N)cc21 was read as HT1080NT lethal 2.3µM*, DT40 TDP1 no CPT 2.9µM*, HT1080 IDH1KD tx 2.3µM*, IL-1B inflam inh -108* and DT40 TDP1 CPT 3.7µM*.
Screening Fc1ccc2c(c1)nnn2C1CCN(Cc2ccccc2)CC1 returned HT1080NT lethal -3%, DT40 TDP1 no CPT -14%, ELG1 repair inh -7%, HT1080 IDH1KD tx 0%, IL-1B inflam inh -16 and DT40 TDP1 CPT -20%.
NC(=Nc1ccccc1)NN=Cc1c[nH]c2ccccc12 was read as HT1080NT lethal inconclusive, DT40 TDP1 no CPT 0.92µM*, HT1080 IDH1KD tx inconclusive, IL-1B inflam inh -109* and DT40 TDP1 CPT 1µM*.
Screening CC(C)(C)n1nnnc1C(c1ccccc1)N1CCC2(CC1)C(=O)NCN2c1ccccc1 (configuration not stated) returned HT1080NT lethal -1%, DT40 TDP1 no CPT inconclusive, HT1080 IDH1KD tx 2%, IL-1B inflam inh 0 and DT40 TDP1 CPT inconclusive.
For COC(=O)C1=C(c2c(C)noc2C)C[C@@H]2CC[C@H]1N2C(=O)N1CCCC1 the results were HT1080NT lethal 21%, DT40 TDP1 no CPT 3%, ELG1 repair inh inconclusive, HT1080 IDH1KD tx inconclusive, IL-1B inflam inh 12 and DT40 TDP1 CPT -2%.
CCCCOc1ccc(Cn2c(=O)oc3ccccc32)cc1 was read as HT1080NT lethal 1%, DT40 TDP1 no CPT inconclusive, ELG1 repair inh -1%, HT1080 IDH1KD tx -5%, IL-1B inflam inh 18 and DT40 TDP1 CPT inconclusive.
Cc1oc(-c2cccc(Cl)c2)nc1CN1CCC(C(=O)NCCCN2CCN(c3cccc(Cl)c3)CC2)CC1 was read as DT40 TDP1 no CPT 18µM* and DT40 TDP1 CPT 15µM*.
CC[C@@H](C)[C@H](C(CC(=O)N1CCCC1[C@@H](OC)[C@H](C)C(=O)N[C@H](Cc1ccccc1)c1nccs1)OC)N(C)C(=O)[C@H](NC(=O)[C@@H](C(C)C)N(C)C)C(C)C (some centres not stated) was read as HT1080NT lethal 0.26µM*, DT40 TDP1 no CPT -109%, HT1080 IDH1KD tx inconclusive, IL-1B inflam inh 41 and DT40 TDP1 CPT -101%.
`COc1ccc(CCn2c(NN=C3CCCCC3)nc3c2c(=O)[nH]c(=O)n3C)cc1` gave HT1080NT lethal -19%, DT40 TDP1 no CPT 16µM*, ELG1 repair inh inconclusive, HT1080 IDH1KD tx -2%, IL-1B inflam inh 37 and DT40 TDP1 CPT inconclusive.
`COc1cc(C2c3cc4c(cc3C(O)[C@H]3COC(=O)C23)OCO4)cc(OC)c1OC` (some centres not stated) gave DT40 TDP1 no CPT 0.037µM* and DT40 TDP1 CPT 0.023µM*.
`CC(CC(C#N)(c1ccccc1)c1ccccc1)N1CCOCC1` (configuration not stated) gave HT1080NT lethal 11%, DT40 TDP1 no CPT inconclusive, HT1080 IDH1KD tx 4%, IL-1B inflam inh inconclusive and DT40 TDP1 CPT 23µM*.
Screening CS(=O)(=O)c1ccc(C(=O)C2C(=O)CCCC2=O)c([N+](=O)[O-])c1 returned DT40 TDP1 no CPT inconclusive and DT40 TDP1 CPT -30%[92.5 µM].
Screening CCCC(C)(COC(N)=O)COC(N)=O returned DT40 TDP1 no CPT -8% and DT40 TDP1 CPT -12%.
